Screens from PubChem BioAssay.
RORgamma inh – qHTS for inhibitors of ROR gamma transcriptional activity | Nuclear receptor ROR-gamma (Mus musculus), P51450 | Drosophila S2 Gal4-RORgamma UAS-luciferase reporter, 20 h | Potency, µM (doses to about 53.6 µM), actives largely listed as inhibitors | 5.4% of 310,000 active | AID 2551, 2010; note: nearly all actives have a fitted effect of over 60% in size
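A Gal4/UAS one-hybrid system in insect cells: metallothionein-promoter Gal4–ROR gamma fusion plus Photinus luciferase reporter. Copper sulfate 700 uM final, 20 hr ambient incubation, luminescent detection after 10 min with reagent.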
TDP1 inh – qHTS Assay for Inhibitors of Tyrosyl-DNA Phosphodiesterase (TDP1); Tyrosyl-DNA phosphodiesterase 1 (Homo sapiens), Q9NUW8; recombinant TDP1, AlphaScreen DNA substrate cleavage; Potency, µM (highest dose often 130 µM), hits mostly inhibitors; 0.28% of 350,000 active; AID 485290, 2010; note: nearly all actives have a fitted effect of over 40% in size
Target sequence (Q9NUW8 whole entry, looked up): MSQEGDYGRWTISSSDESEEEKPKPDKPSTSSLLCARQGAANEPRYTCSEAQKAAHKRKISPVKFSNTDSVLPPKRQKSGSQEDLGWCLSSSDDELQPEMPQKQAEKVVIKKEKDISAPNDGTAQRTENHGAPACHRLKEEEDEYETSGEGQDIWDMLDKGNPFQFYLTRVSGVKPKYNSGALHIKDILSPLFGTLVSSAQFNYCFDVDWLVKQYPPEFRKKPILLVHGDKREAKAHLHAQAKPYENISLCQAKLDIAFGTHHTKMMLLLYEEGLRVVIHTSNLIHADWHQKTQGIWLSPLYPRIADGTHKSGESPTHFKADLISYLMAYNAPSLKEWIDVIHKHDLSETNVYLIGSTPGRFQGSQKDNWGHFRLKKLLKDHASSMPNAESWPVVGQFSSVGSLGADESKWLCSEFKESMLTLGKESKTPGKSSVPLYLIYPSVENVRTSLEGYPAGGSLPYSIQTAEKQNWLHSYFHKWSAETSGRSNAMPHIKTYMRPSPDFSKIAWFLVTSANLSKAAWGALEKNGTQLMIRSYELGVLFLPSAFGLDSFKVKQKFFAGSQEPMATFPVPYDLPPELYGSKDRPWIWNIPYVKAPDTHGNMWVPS
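Signal: AlphaScreen proximity between streptavidin donor and anti-FITC acceptor beads on intact substrate. Reaction: Tdp1 1 nM, substrate 15 nM final, 5 min RT after 15 min compound preincubation.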
TDP1 cell noCPT – qHTS for Inhibitors of human tyrosyl-DNA phosphodiesterase 1 (TDP1): qHTS in cells in absence of CPT. DT40 Tdp1-/- hTDP1 cells, no CPT, ATP luminescence, 48 h. Potency, µM (highest dose often 46.2 µM), actives largely listed as inhibitors. 15% of 420,000 active. AID 686978, 2013; note: nearly all actives have a fitted effect of over 55% in size
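Camptothecin absent (DMSO only). Human TDP1-complemented DT40 knockout cells, 400 cells/well, 37 °C for minimum 48 hr; ATP measured via CellTiter-Glo, 30 min dark incubation, luminescence.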
Gal4-VP16 FLuc – VP16 counterscreen qHTS for inhibitors of ROR gamma transcriptional activity | Drosophila S2 Gal4-VP16 UAS-luciferase, luminescence, 20 h | Potency, µM (doses to about 53.6 µM), most hits filed as inhibitors | 3.5% of 310,000 active | AID 2546, 2010;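 note: Gal4-VP16 expression switched on by copper sulfate through the metallothionein promoter; nearly all actives have a fitted effect of over 50% in size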
TDP1 cell CPT – qHTS for Inhibitors of human tyrosyl-DNA phosphodiesterase 1 (TDP1): qHTS in cells in presence of CPT; chicken DT40 Tdp1-/-;hTDP1 cells + 20 nM CPT, ATP luminescence, 48 h; Potency, µM (highest dose often 46.2 µM), actives largely listed as inhibitors; 12% of 420,000 active; AID 686979, 2013; note: nearly all actives have a fitted effect of over 55% in size
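Cell growth measured by CellTiter-Glo luminescence after a minimum 48 h, 37 C compound exposure with 20 nM CPT in Tdp1-knockout DT40 cells stably expressing hTDP1, seeded 400/well; qHTS titration format.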
A number is an active result; n = inactive; u = inconclusive; x = no result shown; [ ] = dose if it differs, or a comment. Hits are enriched below; roughly 19% of the tested compounds scored in any of these assays. Calls come from the whole dose curve; as a rule, active = well fitted curve in the direction sought with a large enough effect; inconclusive = small, poorly fitted or top-dose-only effect, or another doubt; inactive = no such curve, though single readings can be large; an effect the other way counts as inactive or inconclusive.

SMILES	RORgamma inh	TDP1 inh	TDP1 cell noCPT	Gal4-VP16 FLuc	TDP1 cell CPT
COc1ccc(CC(=O)Nc2ccc(-c3cn4cccc(C)c4n3)cc2)cc1OC	n	n	23µM	n	u
COc1ccc(-c2nc3c(Cl)cc(C(F)(F)F)cn3c2Cc2cccc(F)c2)cc1OC	x	x	18.4µM	x	23.1µM
Cc1ccc2cccc(Oc3nnnn3-c3ccccc3)c2n1	u	n	n	n	n
C/C(=N\NC(=S)NC1CCCCC1)c1cccs1	u	n	10µM	0.79µM	13µM
Cc1ccc2c(c1)NC(=O)C(CC(=O)Nc1ccc(Br)c(C)c1)O2 (stereo not drawn)	n	x	n	n	n
Cc1cccc(C(=O)NNC(=O)C2CCCCC2)c1O	x	x	23.1µM	x	u
COc1cc2c(cc1NC(=O)COC(=O)/C=C/c1ccc([N+](=O)[O-])cc1)oc1ccccc12	n	x	n	n	n
Cc1ccc(CNC(=O)CSc2ccc(-c3sc(-c4ccccc4)nc3C)nn2)cc1	x	n	n	x	n
CS/C(N)=N/N=C/c1c(O)ccc2ccccc12	0.89µM	n	3.7µM	7.1µM	u
COCCCNC(=O)c1ccc2c(=O)n(C3CCCC3)c(=S)[nH]c2c1	14.1µM	n	n	u	n
N=c1c(C(=O)NC2CCCCC2)cc2c(=O)n3ccccc3nc2n1Cc1ccccc1	n	n	u	n	u
O=C(Cc1ccccc1F)NNC(=O)c1cccs1	x	n	n	x	n
O=C(Nc1ccncc1)C1CCN(S(=O)(=O)c2c(Cl)cccc2Cl)CC1	x	n	18µM	x	u
Cc1ccc(C(=O)c2nc(C(=O)NCCO)nc3ccccc23)cc1	x	n	n	x	u
CO[C@H]1[C@H](NC(=O)c2ccco2)c2ccccc2C12CCN(Cc1cnn(-c3ccccc3)c1)CC2	x	x	n	x	n[9.04 µM]
COc1ccc(NC(=O)c2cccc(N3C(=O)C4CC=C(C)CC4C3=O)c2)c(OC)c1 (stereo not drawn)	n	x	12µM	n	u
CC(C)(C)c1ccc(C(=O)NCC(=O)N2CCCC2)cc1	n	n	n	u	n
N#C/C(=N\O)c1nc2ccccc2s1	n	n	n	n	n
Cc1c(Cl)cccc1NS(=O)(=O)c1ccc2c(c1)C1C=CCC1C(c1ccc(C(=O)O)cc1)N2 (stereo not drawn)	n	x	n	n	n
O=C(CSc1nnc(-c2cccnc2)o1)Oc1ccccc1	n	n	n	n	n
O=C(COc1ccccc1)NNc1c2ccccc2nc2ccccc12	n	n	13µM	n	u
O=C(Nc1ccc(F)cc1)Nc1ccc(N2CCCC2)c(S(=O)(=O)Nc2ccccc2Cl)c1	u	n	23.1µM	u	23.1µM
CCCn1cnc2c(Sc3c([N+](=O)[O-])ncn3C)nc(N)nc21	x	x	u	x	n
COc1ccccc1NS(=O)(=O)c1ccc(Br)s1	n	n	n	n	n
Cc1scc(-c2n[nH]c(=S)n2C(C)c2ccccc2)c1C (stereo not drawn)	4µM	n	16µM	7.1µM	u
SMILES	RORgamma inh	TDP1 inh	TDP1 cell noCPT	Gal4-VP16 FLuc	TDP1 cell CPT
Cc1ccc(C2CC(c3ccc(Cl)cc3)=NNC2=O)cc1 (stereo not drawn)	u	n	u	14µM	n
CCOc1cccc(NC(=O)C2CC(=O)NC(=Nc3ccccc3)S2)c1 (stereo not drawn)	u	n	n	n	n
COc1cc(C(=O)NNC(=O)C2CCC2)cc(OC)c1OC	x	n	n	x	n
C=CCNC(=O)c1ccccc1NC(=O)c1ccccc1SC	n	n	n	n	n
CCOC(=O)c1c(C)c(C(=O)Nc2ccc3c(c2)OCCO3)c(C)n1CC	n	n	11.2µM	n	10µM
COC(=O)C1=C(C)NC(C)=C([N+](=O)[O-])[C@H]1c1ccccc1C(F)(F)F	n	n	11.2µM	n	u
COc1cc(NC(=O)NCCc2c(C)nn(C)c2C)cc(OC)c1OC	x	n	n	x	n
CCn1cc(S(=O)(=O)c2ccc(C)cc2)c(=O)c2cc(F)c(N3CCN(C)CC3)cc21	n	n	n	n	n
COC(=O)c1sccc1NC(=S)Nc1ccccc1	15.8µM	n	n	u	n
CC1=NN(C(N)=S)C(=O)C1N=Nc1ccc(Cl)cc1Cl (stereo not drawn)	0.45µM	n	u	0.63µM	n
CC(C)CN(c1ccccc1)S(=O)(=O)c1nnc(NC(=O)C(C)C)s1	n	x	n	n	n
CNS(=O)(=O)c1cc(NC(=O)CCNC(=O)c2ccco2)ccc1C	n	n	n	n	n
CCOc1ccc(CCNC(=O)Cn2ccc3cc(S(=O)(=O)N4CCCCCC4)ccc32)cc1	x	n	13µM	x	21µM
O=C(CN(CC1CCCO1)C(=O)CNS(=O)(=O)c1ccc(F)cc1)NC1CCCC1 (stereo not drawn)	n	x	n	n	n
COc1cccc(CNC(=O)CCS(=O)(=O)c2cc3c4c(c2)CCN4C(=O)CC3)c1	x	n	n	x	n
O=C1CC(c2ccccc2)n2ncnc2N1 (stereo not drawn)	n	n	n	n	n
CCOc1cc(OCC)cc(C(=O)Nc2cccc(C(C)=O)c2)c1	n	n	u	n	u
COc1ccc(CN2CCOCC2)cc1Br	n	n	n	n	n
Cc1cccc(C(=O)NNC(=O)C(=O)NC(C)(C)C)c1	13µM	n	u	n	n
Cc1[nH]n(-c2ncc(-c3ccc(Cl)cc3)s2)c(=O)c1C(c1ccc(Cl)cc1)C(C#N)C#N (stereo not drawn)	14µM	n	u	u	n
O=c1cc(CN2CCN(c3cccc(Cl)c3)CC2)c2cc(O)c(-c3ccccc3)cc2o1	u	n	18µM	n	13µM
CC(=O)c1ccc(C(=O)Nc2ccc(N3CCOCC3)cc2)cc1	n	n	n	n	n
CC1CC2(C)CC(C)C1(COC(=O)Nc1ccccc1)CO2 (stereo not drawn)	n	n	u	n	n
COc1cc(OC)cc(-c2cc3ccc(OC)cc3cn2)c1	x	n	13µM	x	16.4µM
O=C(NNc1nc2ccc(F)cc2s1)c1cccc(F)c1	4µM	n	u	u	12µM
SMILES	RORgamma inh	TDP1 inh	TDP1 cell noCPT	Gal4-VP16 FLuc	TDP1 cell CPT
O=C(NCCc1c[nH]c2ccccc12)/C(=C/c1cccnc1)NC(=O)c1ccco1	n	n	n	n	n
COC(=O)c1c(SCC(=O)Nc2cc(C)cc(C)c2)[nH]c2ccccc2c1=O	x	n	u	x	23µM
O=C(N[C@H]1CC1c1ccccc1)c1ccc([N+](=O)[O-])cc1 (stereo partly drawn)	n	n	u	n	u
CCNS(=O)(=O)c1ccc(S(=O)(=O)N(Cc2ccccn2)C2CCCCC2)cc1	u	n	n	u	n
CC1=CC(C)(C)N(S(=O)(=O)c2ccc(C)cc2)c2ccc(C)cc21	u	n	18µM	n	5.8µM
C=CCn1c(-c2cccnc2)n[nH]c1=S	n	n	n	n	n
